High-throughput results as filed in PubChem BioAssay.
Hits are enriched below; roughly 2.9% of the tested compounds scored in any of these assays.
POLK inh – DNA polymerase kappa (human) inhibition; 0.53% of 400,000 active; Potency, µM (series often up to 107 µM), without a hit: top-dose activity, negative = inhibition, hits mostly inhibitors; purified Pol kappa, fluorescent DNA synthesis assay, 10 min; Q9UBT6; further: potency means the concentration at half of the fitted maximal effect; on the % scale 0 is the no-effect control and ±100 the full control effect
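Enzyme at 10 nM met test compounds for 15 min at room temperature. Substrate addition (50 nM final) began the reaction, which was monitored by fluorescence at 0 and 10 min.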
POLI inh – blocks human DNA polymerase iota activity; Q9UNA4; Pol iota fluorescent replication assay, 10 min; 1% of 390,000 active; AID 588590; Potency, µM (doses to about 115 µM), inactives show top-dose activity, negative = inhibition, actives largely listed as inhibitors; further: potency means the concentration at half of the fitted maximal effect
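Fluorescent replication assay read twice, at 0 min and 10 min after adding 50 nM (final) substrate. Enzyme (10 nM) and compounds were first incubated 15 min at room temperature; enzyme-free buffer wells were negative controls.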
PI5P4K alpha inh – blocks human PI5P4K alpha kinase activity | P48426 | PI5P4Kalpha enzyme, ADP-Glo luminescence, 60 min; hits give low values | max response, % | 1.2% of 330,000 active | AID 652105; active means max response of -50% or lower; inconclusive means between -30% and -50%; inactive means -30% or higher; further: value at the top dose of about 77 µM; on the % scale 0 is the no-effect control and ±100 the full control effect
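Human PI5P4Kalpha with substrate in 0.038 M HEPES pH 7.4, 0.28 mM EGTA, 0.1% CHAPS, 5% DMSO; reaction started with 5 microM ATP (final), 60 min at room temperature. ADP formed read by ADP-Glo luminescence.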
POLH inh – blocks human DNA polymerase eta activity; Q9Y253; recombinant Pol eta, fluorescent DNA replication assay; Potency, µM (top dose mostly 114 µM), inactives show at the highest dose activity change, negative = inhibition, most hits filed as inhibitors; 1.2% of 390,000 active; AID 588591; further: potency means the concentration at half of the fitted maximal effect; on the % scale 0 is the no-effect control and ±100 the full control effect
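Fluorescent replication assay: 50 nM final substrate added after a 15 min room-temperature compound preincubation with 10 nM enzyme. Signal taken at 0 min and again at 10 min.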
POLB inh – DNA polymerase beta (human) inhibition. Pol beta primer extension/strand displacement, fluorescence kinetic. 1.3% of 340,000 active. Potency, µM (doses to about 114 µM), without a hit: at the top dose activity change, negative = inhibition, hits mostly inhibitors. P06746. AID 485314; further: potency means the concentration at half of the fitted maximal effect; on the % scale 0 is the no-effect control and ±100 the full control effect
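Curves were derived by four-parameter Hill fits of normalized qHTS data. The kinetic fluorescent primer-extension read was taken at 0 and 10 min after 50 nM substrate, following a 15 min room-temperature preincubation of 10 nM enzyme with compounds.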
ALOX12 inh – blocks human arachidonate 12S-lipoxygenase; Potency, µM (series often up to 108 µM), for the others: at the top dose activity change, negative = inhibition, actives largely listed as inhibitors; purified 12hLO, xylenol orange hydroperoxide absorbance; 1.1% of 580,000 active; further: potency means the concentration at half of the fitted maximal effect; on the % scale 0 is the no-effect control and ±100 the full control effect
Target sequence (P18054 whole entry, looked up): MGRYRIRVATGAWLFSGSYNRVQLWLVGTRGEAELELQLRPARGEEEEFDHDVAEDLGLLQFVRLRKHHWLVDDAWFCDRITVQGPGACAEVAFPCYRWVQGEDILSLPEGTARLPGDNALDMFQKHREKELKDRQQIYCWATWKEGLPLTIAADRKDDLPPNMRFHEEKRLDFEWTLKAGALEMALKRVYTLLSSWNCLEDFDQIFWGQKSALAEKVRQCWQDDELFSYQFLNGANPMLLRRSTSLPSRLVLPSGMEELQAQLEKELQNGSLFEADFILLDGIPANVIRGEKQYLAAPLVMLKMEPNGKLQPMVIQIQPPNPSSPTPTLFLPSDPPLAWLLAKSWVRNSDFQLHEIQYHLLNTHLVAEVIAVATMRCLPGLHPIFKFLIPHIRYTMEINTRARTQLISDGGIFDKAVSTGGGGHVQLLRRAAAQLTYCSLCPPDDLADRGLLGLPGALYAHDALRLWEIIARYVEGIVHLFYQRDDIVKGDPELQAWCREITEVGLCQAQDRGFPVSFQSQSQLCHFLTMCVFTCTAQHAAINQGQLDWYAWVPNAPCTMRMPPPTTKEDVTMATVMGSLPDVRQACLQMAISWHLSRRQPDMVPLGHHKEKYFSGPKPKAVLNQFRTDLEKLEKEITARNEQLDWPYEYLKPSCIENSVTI
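Purified human 12hLO (150 nM final) in 25 mM Hepes, 0.01% Triton X-100, pH 7.0 was preincubated 15 min at room temperature with compound. Then 40 uM arachidonic acid was added, 30 min. Hydroperoxide was read by Fe-XO absorbance ratio 573/405 nm.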
Numbers without * were called inactive; ? = inconclusive; . = not tested or not shown; ! = repeats disagree; [ ] = another dose, or the depositor's remark. Unless noted, the call rests on the fitted dose curve; in most records, active means well fitted inhibition curve with a large enough effect; inconclusive means small, poorly fitted or top-dose-only effect, or another doubt; inactive means no such curve, though single readings can be large or run the other way.

SMILES	POLK inh	POLI inh	PI5P4K alpha inh	POLH inh	POLB inh	ALOX12 inh
Cc1cc(C(=O)N2CCN(S(=O)(=O)c3ccccc3)CC2)c(C)n1C(C)C	.	.	.	.	.	5%
Cc1c(C(=O)OCC2CCCO2)[nH]c2c1C(=O)CC(c1ccco1)C2 (configuration not stated)	28µM*	?	-76*	3.2µM*	10µM*	.
CN1CCN(c2cc(-c3ccoc3)ncn2)CC1	5%[60.1 µM]	.	.	.	.	11µM*
Cc1cccc(OCC(=O)NC(CC(C)C)C(=O)N(C)C)c1 (configuration not stated)	.	.	.	.	.	24%
O=C(/C=C/c1ccco1)NC(=S)Nc1ccccc1	?	?	-27	?	?	?
Cc1ccc(-c2nc3ncccc3o2)cc1NC(=O)c1ccccc1	1%	-6%	-1	56µM*	9%	141%
c1ccc(-c2nnc(SCc3nc4ccccc4o3)o2)cc1	.	.	.	.	.	23%
Cc1ccc2nc(CSc3ncnc4ccccc34)cn2c1	.	.	.	.	.	2%
O=C(Nc1cccc(/C=C/c2nc3ccccc3c(=O)[nH]2)c1)c1ccccc1Cl	-20%	1%	-7	-13%	32%	0%
Cc1cc(=O)[nH]c(-n2[nH]c3c(c2=O)CCCC3)n1	-15%	14µM*	.	-15%	11%	5%
O=C1S/C(=C\C=C\c2ccco2)C(=O)N1c1ccccc1	45µM*	13µM*	-50*	45µM*	32µM*	28µM*
CCNC(=O)N1CCCC1c1noc(CCC(=O)NCCC(C)C)n1 (configuration not stated)	.	.	.	.	.	40µM*
Cc1cccc(NC(=O)c2sc3nc(N)c(C#N)cc3c2N)c1	-20%	8%	-51*	-10%	-9%	?
Cn1c(CCNC(=O)c2ccco2)nc2ccccc21	-10%	21%	-3	-20%	.	-10%
Oc1ccc2c(c1)OC(c1ccc(O)c(O)c1)C(O)C2 (configuration not stated)	10µM*	.	.	.	.	.
N#CC1(NC(=O)CSc2ccc3ccccc3n2)CCCC1	.	.	.	.	.	14%
Cc1ccc(-c2c(C#N)c(N)nc3c2CCCC3)o1	-10%	-12%	2	-1%	2%	-7%
O=C(CCC(=O)Nc1ccccc1)N/N=C/c1ccncc1	9%	9%	1	7%	20µM*	9%
Cc1ccnc(NS(=O)(=O)c2ccc(NC(=O)c3cc(-c4ccc(Br)cc4)nc4ccccc34)cc2)n1	-32%	45µM*	?	35µM*	79µM*	-33%
CC(=O)c1c(C)[nH]c(=S)c(C#N)c1-c1ccc(Cl)cc1	-11%	-21%[58.9 µM]	-26	-13%	8%	0%
N#Cc1c(-c2ccco2)cc(-c2ccccn2)nc1N	-32%	?	-67*	?	?	9%
Cc1ccccc1CN(C)C1CCN(C)CC1	-3%	10%	0	-14%	6%	-10%
CCc1ccccc1NC(=O)CNC(=O)c1ccc(OCc2cn3ccccc3n2)cc1	-28%	45µM*	-8	-20%	.	-11%
Cc1ccc(-c2nc3cnccn3c2NCCC(=O)NCc2ccco2)cc1	.	.	.	.	.	50µM*
N#CC1=C(N)Oc2n[nH]c(-c3cccnc3)c2C1c1cc(F)ccc1F (configuration not stated)	0%	38%	-54*	-12%	7%	-14%
SMILES	POLK inh	POLI inh	PI5P4K alpha inh	POLH inh	POLB inh	ALOX12 inh
O=C(c1cc(-c2cccc(Br)c2)nc2ccccc12)N1CCCC1	-24%	?	-16	-17%	22µM*	-7%
CCOC(=O)c1c(NC(=O)C2=C(C)NC(=S)NC2c2ccc(F)cc2F)sc(C)c1C (configuration not stated)	-15%	9%	-2	-25%	-11%	40µM*
O=C1NC2(CCCCC2)C(=O)N1Cc1cc(F)cc2cccnc12	.	.	.	.	.	-20%
CCOC(=O)C(=NC1CCCCC1)NNc1cccc(C(F)(F)F)c1	-15%	16%	12	?	15%[57.1 µM]	50µM*
Cc1cc(-c2csc3nc[nH]c(=S)c23)cc(C)c1C	-1%	72%	?	-22%	-1%	28µM*
CCN(CC)c1ccc(/C=C/c2cc(Cl)nc3ccccc23)cc1	-14%	7%	.	.	.	.
O=C(Nc1ccc(Cl)c(Cl)c1)c1nn(Cc2ccccc2)c(=O)c2ccccc12	.	.	.	.	.	-20%
COc1ccc(/C=C2/SC(=O)N(CCC(=O)Nc3ccc(S(=O)(=O)Nc4nccs4)cc3)C2=O)cc1	-12%	?	?	32µM*	22µM*	-7%
CCn1c2ccccc2c2cc(/C=N/NC(=O)c3ccccc3)ccc21	0%	-2%	-4	5%	26%	2%
O=c1c2ccccc2nc2c3ccccc3c(NCCN3CCOCC3)nn12	.	.	.	.	40µM*	-18%
CCOc1cc2nc(-c3ccc(OC)c(OC)c3)nc(N3CCCCC3)c2cc1OC	.	.	.	.	.	-65%
CCC(=O)Oc1cccc2cc(-c3nc(-c4ccc(OC)cc4)no3)c(=O)oc12	.	.	.	.	.	-28%
O=c1[nH]c2ccccc2c(O)c1-[n+]1ccccc1	-6%	?	-12	-10%	-5%	?
Cc1ccc(C)c(-c2csc(Nc3ccc(S(=O)(=O)Nc4nc(C)cc(C)n4)cc3)n2)c1	.	.	.	.	.	45µM*
CC1(C)CC(Nc2nc3ccccc3nc2NS(=O)(=O)c2ccc3c(c2)OCCO3)CC(C)(C)N1	.	.	.	.	.	6%
CC1CCN(C(=O)CSc2nnc(CNC(=O)c3ccccc3F)n2C)CC1	.	.	.	.	.	12%
N#C/C(=C/c1cccc(C#N)c1)C(=O)c1c[nH]c2cc(F)ccc12	.	.	.	.	.	11µM*
COc1ccc(C(=O)NCCn2cc(SCc3cc(C)ccc3C)c3ccccc32)cc1	-9%	89µM*	.	-5%	3%	-24%
COc1ccc(COC(=O)C2=C(C)NC3=C(C(=O)CCC3)C2c2cccc(OC)c2)cc1 (configuration not stated)	.	.	.	.	.	13%
Cc1ccc(Cl)cc1NC(=O)Cn1ncc2c(C)n(Cc3ccccc3F)c(C)c2c1=O	-32%	?	.	?	13µM*	1%
COc1cc(C(=O)N/N=C/c2ccc3c(c2)c2ccccc2n3C)ccc1O	?	18µM*	-18	16µM*	25µM*	322%
Cc1ccc(S(=O)(=O)CCC(=O)Nc2sccc2C(N)=O)cc1	?	?	?	28µM*	.	-2%
CC(C)(C)c1cc(-c2nc3ccccc3[nH]2)n[nH]1	.	.	.	.	.	2%
COc1ccc2[nH]cc(C(C(=O)O)N3CCN(C(C)=O)CC3)c2c1 (configuration not stated)	.	.	.	.	.	4%
